# Assay results reported in the supplement of paper PMC8728848.
# This is one part of a sample in which the strongest signals are shown more often than they occur.
# Legend:
# Experiment in all cases: glycan array binding signal (z-score within array); higher = stronger binding
# Conditions in all cases: glycan notation: IUPAC condensed, linker removed
# [1] = target: Fuc(a1-2)Gal(b1-3)GalNAc(b1-4)[Neu5Ac(a2-3)]Gal(b1-4)Glc
# Procedure, shortened: (§1)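 Arrays were curated from the Consortium for Functional Glycomics database, 3228 in total, and kept only where the protein sequence was available. Binding is expressed as a within-array Z-score. This score was averaged across arrays of the same protein sequence at different concentrations or buffers and across linkers, and negative values can be read as non-binding.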
# [2] = target: Fuc(a1-2)Gal(b1-3)[Fuc(a1-4)]GlcNAc(b1-3)[Fuc(a1-3)[Gal(b1-4)]GlcNAc(b1-6)]Gal(b1-4)Glc
# Procedure, shortened: as §1
# [3] = target: Fuc(a1-2)Gal(b1-4)GlcNAc(b1-2)Man(a1-3)[Fuc(a1-2)Gal(b1-4)GlcNAc(b1-2)Man(a1-6)]Man(b1-4)GlcNAc(b1-4)GlcNAc
# Procedure, shortened: as §1
# [4] = target: Fuc(a1-2)Gal(b1-4)GlcNAc(b1-2)Man(a1-3)[Fuc(a1-2)Gal(b1-4)GlcNAc(b1-2)Man(a1-6)]Man(b1-4)GlcNAc(b1-4)[Fuc(a1-6)]GlcNAc
# Procedure, shortened: as §1
# [5] = target: Fuc(a1-2)Gal(b1-4)GlcNAc(b1-3)Gal(b1-4)GlcNAc(b1-3)Gal(b1-4)GlcNAc
# Procedure, shortened: as §1
# [6] = target: Fuc(a1-2)Gal(b1-4)[Fuc(a1-3)]GlcNAc(b1-2)Man(a1-3)[Fuc(a1-2)Gal(b1-4)[Fuc(a1-3)]GlcNAc(b1-2)Man(a1-6)]Man(b1-4)GlcNAc(b1-4)GlcNAc
# Procedure, shortened: as §1
# [7] = target: Fuc(a1-2)Gal(b1-4)[Fuc(a1-3)]GlcNAc(b1-3)GalNAc
# Procedure, shortened: as §1
# [8] = target: Fuc(a1-2)[Gal(a1-3)]Gal(b1-4)GlcNAc
# Procedure, shortened: as §1
# [9] = target: Fuc(a1-2)[Gal(a1-3)]Gal(b1-4)GlcNAc(b1-2)Man(a1-3)[Fuc(a1-2)[Gal(a1-3)]Gal(b1-4)GlcNAc(b1-2)Man(a1-6)]Man(b1-4)GlcNAc(b1-4)GlcNAc
# Procedure, shortened: as §1
# [10] = target: Fuc(a1-2)[Gal(a1-3)]Gal(b1-4)GlcNAc(b1-2)Man(a1-3)[Fuc(a1-2)[Gal(a1-3)]Gal(b1-4)GlcNAc(b1-2)Man(a1-6)]Man(b1-4)GlcNAc(b1-4)[Fuc(a1-6)]GlcNAc
# Procedure, shortened: as §1
# [11] = target: Fuc(a1-2)[Gal(a1-3)]Gal(b1-4)[Fuc(a1-3)]GlcNAc(b1-3)GalNAc
# Procedure, shortened: as §1
# [12] = target: Fuc(a1-2)[GalNAc(a1-3)]Gal
# Procedure, shortened: as §1
# [13] = target: Fuc(a1-2)[GalNAc(a1-3)]Gal(b1-3)GalNAc(a1-3)[Fuc(a1-2)]Gal(b1-4)GlcNAc
# Procedure, shortened: as §1
# [14] = target: Gal(a1-3)Gal(b1-3)GlcNAc(b1-2)Man(a1-3)[Gal(a1-3)Gal(b1-3)GlcNAc(b1-2)Man(a1-6)]Man(b1-4)GlcNAc(b1-4)GlcNAc
# Procedure, shortened: as §1
# [15] = target: Gal(a1-3)Gal(b1-4)[Fuc(a1-3)]GlcNAc(b1-2)Man(a1-3)[Gal(a1-3)Gal(b1-4)[Fuc(a1-3)]GlcNAc(b1-2)Man(a1-6)]Man(b1-4)GlcNAc(b1-4)GlcNAc
# Procedure, shortened: as §1
# [16] = target: Gal(b1-3)GlcNAc(b1-2)Man(a1-3)[Gal(b1-3)GlcNAc(b1-2)Man(a1-6)]Man(b1-4)GlcNAc(b1-4)GlcNAc
# Procedure, shortened: as §1
# [17] = target: Gal(b1-3)GlcNAc(b1-2)Man(a1-3)[Gal(b1-3)GlcNAc(b1-2)Man(a1-6)]Man(b1-4)GlcNAc(b1-4)[Fuc(a1-6)]GlcNAc
# Procedure, shortened: as §1
# [18] = target: Gal(b1-3)[Fuc(a1-4)]GlcNAc(b1-3)Gal(b1-4)GlcNAc
# Procedure, shortened: as §1
# [19] = target: Gal(b1-3)[Neu5Ac(a2-6)]GlcNAc(b1-6)Gal(b1-4)Glc
# Procedure, shortened: as §1
# [20] = target: Gal(b1-4)GlcNAc(b1-3)Gal(b1-4)GlcNAc
# Procedure, shortened: as §1
# Gal4S(b1-4)GlcNAc = target: Gal4S(b1-4)GlcNAc
# Procedure, shortened: as §1
# Gal6S(b1-3)GlcNAc = target: Gal6S(b1-3)GlcNAc
# Procedure, shortened: as §1
# [21] = target: GalNAc(b1-3)Gal(a1-6)Gal(b1-4)Glc
# Procedure, shortened: as §1
# GalNAc(b1-4)GlcNAc = target: GalNAc(b1-4)GlcNAc
# Procedure, shortened: as §1
# GlcA(b1-3)GlcNAc = target: GlcA(b1-3)GlcNAc
# Procedure, shortened: as §1
# [22] = target: GlcNAc(a1-4)Gal(b1-4)GalNAc
# Procedure, shortened: as §1
# [23] = target: GlcNAc(a1-4)Gal(b1-4)GlcNAc(b1-3)Gal(b1-4)[Fuc(a1-3)]GlcNAc(b1-3)Gal(b1-4)[Fuc(a1-3)]GlcNAc
# Procedure, shortened: as §1
# [24] = target: GlcNAc(b1-4)[GlcNAc(b1-6)]GalNAc
# Procedure, shortened: as §1
# Man(a1-3)[Man(a1-6)]Man = target: Man(a1-3)[Man(a1-6)]Man
# Procedure, shortened: as §1
# [25] = target: Neu5Ac(a2-3)Gal(b1-3)[Neu5Ac(a2-3)Gal(b1-4)]GlcNAc
# Procedure, shortened: as §1
# [26] = target: Neu5Ac(a2-3)Gal(b1-4)GlcNAc(b1-3)Gal(b1-4)GlcNAc
# Procedure, shortened: as §1
# [27] = target: Neu5Ac(a2-3)Gal(b1-4)[Fuc(a1-3)]GlcNAc(b1-3)GalNAc
# Procedure, shortened: as §1
# [28] = target: Neu5Ac(a2-6)Gal(b1-4)GlcNAc(b1-2)Man(a1-3)[Man(a1-6)]Man(b1-4)GlcNAc(b1-4)GlcNAc
# Procedure, shortened: as §1
# [29] = target: Neu5Ac(a2-6)Gal(b1-4)GlcNAc(b1-2)Man(a1-6)[GlcNAc(b1-2)Man(a1-3)]Man(b1-4)GlcNAc(b1-4)GlcNAc
# Procedure, shortened: as §1
# [30] = target: Neu5Ac(a2-6)Gal(b1-4)GlcNAc(b1-3)Gal(b1-4)GlcNAc(b1-3)Gal(b1-4)GlcNAc
# Procedure, shortened: as §1
# [31] = target: Neu5Ac(a2-6)Gal(b1-4)GlcNAc(b1-3)GalNAc
# Procedure, shortened: as §1
binder,measurement,setting,value
Gal 2 (Canis lupus) (protein) MSGKFEVMNMDMKLGGTLKIKGKIAGDADGFVINLGQGSDKLNLHFNPRFHESVIVCNSRNWGQEQRDKHMCFSPGSEVKFTVTFENDGFKVKLPDGHQLTFPNRLGHSHLSYLGVQGGLKVSSFKIE,glycan array binding signal (z-score),[1],-0.028
same,glycan array binding signal (z-score),[2],0.019
same,glycan array binding signal (z-score),[3],1.43
same,glycan array binding signal (z-score),[4],0.046
same,glycan array binding signal (z-score),[5],-0.156
same,glycan array binding signal (z-score),[6],0.795
same,glycan array binding signal (z-score),[7],0.409
same,glycan array binding signal (z-score),[8],0.681
same,glycan array binding signal (z-score),[9],15.5
same,glycan array binding signal (z-score),[10],6.28
same,glycan array binding signal (z-score),[11],0.088
same,glycan array binding signal (z-score),[12],-0.339
same,glycan array binding signal (z-score),[13],-0.173
same,glycan array binding signal (z-score),[14],0.082
same,glycan array binding signal (z-score),[15],0.339
same,glycan array binding signal (z-score),[16],0.14
same,glycan array binding signal (z-score),[17],0.051
same,glycan array binding signal (z-score),[18],0.099
same,glycan array binding signal (z-score),[19],-0.068
same,glycan array binding signal (z-score),[20],-0.157
same,glycan array binding signal (z-score),Gal4S(b1-4)GlcNAc,1.7
same,glycan array binding signal (z-score),Gal6S(b1-3)GlcNAc,-0.457
same,glycan array binding signal (z-score),[21],0.131
same,glycan array binding signal (z-score),GalNAc(b1-4)GlcNAc,-0.029
same,glycan array binding signal (z-score),GlcA(b1-3)GlcNAc,2.91
same,glycan array binding signal (z-score),[22],-0.278
same,glycan array binding signal (z-score),[23],1.2
same,glycan array binding signal (z-score),[24],-0.114
same,glycan array binding signal (z-score),Man(a1-3)[Man(a1-6)]Man,0.15
same,glycan array binding signal (z-score),[25],-0.369
same,glycan array binding signal (z-score),[26],0.01
same,glycan array binding signal (z-score),[27],1.21
same,glycan array binding signal (z-score),[28],-0.076
same,glycan array binding signal (z-score),[29],-0.361
same,glycan array binding signal (z-score),[30],-0.293
same,glycan array binding signal (z-score),[31],0.102
